Laboratory results as given in PubChem BioAssay (NCI).
About 79,000 compounds went through this panel and 15% of them were active in at least one assay; those are over-represented in the sample as a whole. Active and inactive are the calls of the source. Rule as the data show it: active = growth inhibition above about 70%; inactive = the rest.

Legend:
[1] = NCI Yeast Anticancer Drug Screen. Data for the rad52 strain (AID 147);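 also: 0% = growth of vehicle-treated control cultures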; conditions: S. cerevisiae rad52 mutant growth inhibition, hits give high values
In short: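 Read-out: growth inhibition versus vehicle-treated controls. Cells were a DNA repair-deficient yeast strain treated with compounds.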

[2] = NCI Yeast Anticancer Drug Screen. Data for the wt1 strain (AID 149);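 also: 0% = growth of vehicle-treated wt1 cultures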; conditions: S. cerevisiae wt1 strain (SPY 50644) growth inhibition, hits give high values
In short: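 Growth inhibition read against vehicle controls after compound exposure of the wt1 yeast strain.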

[3] = NCI Yeast Anticancer Drug Screen. Data for the rad50EPP+ strain (AID 151);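 also: 0% = growth of vehicle-treated control cultures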; conditions: S. cerevisiae rad50 mutant strain, hits give high values
In short: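 Growth inhibition read against vehicle controls in rad50EPP+ yeast, a strain altered in DNA damage repair, after compound exposure.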

[4] = NCI Yeast Anticancer Drug Screen. Data for the mgt1 strain (AID 153); conditions: S. cerevisiae mgt1 mutant growth inhibition, hits give high values
In short: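 mgt1 yeast grown with test compound; read-out is growth inhibition versus vehicle-treated cultures.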

[5] = NCI Yeast Anticancer Drug Screen. Data for the rad50 strain (AID 155);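 also: 0% = growth of vehicle-only cultures of the same strain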; conditions: S. cerevisiae rad50 strain growth inhibition, hits give high values
In short: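 Readout: growth inhibition relative to vehicle-treated cultures. Compound exposure was carried out in a genetically defined yeast strain deficient in DNA damage repair.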

[6] = NCI Yeast Anticancer Drug Screen. Data for the mec2-1 strain (AID 157); conditions: S. cerevisiae mec2-1 strain, hits give high values
In short: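 Yeast mec2-1 mutant treated with compound. Readout: growth inhibition vs vehicle controls.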

[7] = NCI Yeast Anticancer Drug Screen. Data for the rad14 strain (AID 159);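 also: 0% = growth of vehicle-treated control cultures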; conditions: S. cerevisiae rad14 strain growth inhibition, hits give high values
In short: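 Growth inhibition vs vehicle controls; genetically altered yeast strain (DNA damage repair defect) treated with test compounds.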

[8] = NCI Yeast Anticancer Drug Screen. Data for the sgs1 mgt1 strain (AID 161);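 also: 0% = growth of cultures given vehicle only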; conditions: S. cerevisiae sgs1 mgt1 strain, hits give high values
In short: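 Inhibition of yeast growth, normalised to vehicle-treated controls, is reported for a strain bearing genetic alterations in DNA damage repair.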

[9] = NCI Yeast Anticancer Drug Screen. Data for the CLN2oe strain (AID 163);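 also: 0% = growth of vehicle-only control cultures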; conditions: S. cerevisiae CLN2oe strain, hits give high values
In short: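 Read-out: yeast growth inhibition, expressed relative to vehicle-only controls. The strain bears an engineered cell-cycle alteration.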

[10] = NCI Yeast Anticancer Drug Screen. Data for the cln2 rad14 strain (AID 165);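 also: 0% = growth equal to vehicle treated cultures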; conditions: S. cerevisiae cln2 rad14 strain, hits give high values
In short: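 cln2 rad14 yeast strain; compound exposure; growth inhibition read vs vehicle controls.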

[11] = NCI Yeast Anticancer Drug Screen. Data for the bub3 strain (AID 167); conditions: S. cerevisiae bub3 mutant strain, hits give high values
In short: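 Readout: yeast growth inhibition, expressed relative to vehicle-only wells. The test organism is a mutant strain from a panel with lesions in DNA repair or checkpoint genes.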

[12] = NCI Yeast Anticancer Drug Screen. Data for the wt2 strain (AID 169);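 also: 0% = growth of vehicle-treated yeast cultures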; conditions: S. cerevisiae wt2 strain growth inhibition, hits give high values
In short: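 Read-out: growth inhibition versus vehicle-treated control cultures after compound exposure of the yeast strain.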

[13] = NCI Yeast Anticancer Drug Screen. Data for the mlh1 strain (AID 171);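 also: 0% = growth of vehicle-treated control cultures of the same strain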; conditions: S. cerevisiae mlh1 strain growth inhibition, hits give high values
In short: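 Read-out: growth inhibition versus vehicle controls. Strain: engineered yeast with a defined DNA repair or cell cycle defect, compound-treated.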

[14] = NCI Yeast Anticancer Drug Screen. Data for the sgs1 strain (AID 173);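 also: 0% = growth of vehicle-only control cultures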; conditions: S. cerevisiae sgs1 mutant, hits give high values
In short: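 Read-out: yeast growth inhibition relative to vehicle controls, following compound exposure of a strain with a defined DNA repair/cell cycle alteration.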

[15] = NCI Yeast Anticancer Drug Screen. Data for the mlh1 rad18 strain (AID 175); conditions: S. cerevisiae mlh1 rad18 strain growth inhibition, hits give high values
In short: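 Yeast w/ defined DNA-repair lesions; compound exposure; growth vs vehicle controls → % inhibition.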

[16] = NCI Yeast Anticancer Drug Screen. Data for the rad18 strain (AID 177); conditions: S. cerevisiae rad18 mutant growth inhibition, hits give high values
In short: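 Readout: growth inhibition vs vehicle controls. Cells: genetically altered yeast strain, DNA repair defect.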

[17] = at 5.0 µM (retest, dose inferred, filed as 0.5)
[18] = at 50.0 µM (retest, dose inferred, filed as 5.0)

Measured: growth inhibition

Cc1nc2ccc(N=NN(C)C)cc2[nH]1
active: [1]; at 33.0 µM 72% | [1]; at 100.0 µM 97% | [2]; at 100.0 µM 98% | [3]; at 100.0 µM 98% | [4]; at 33.0 µM 99% | [4]; at 100.0 µM 99% | [5]; at 33.0 µM 83% | [5]; [18] 97% | [5]; at 50.0 µM 84% | [5]; at 100.0 µM 98% | [6]; at 33.0 µM 98% | [6]; [18] 98% | [6]; at 50.0 µM 91.3% | [6]; at 100.0 µM 98% | [7]; at 100.0 µM 97% | [8]; at 50.0 µM 88.8% | [9]; at 33.0 µM 96% | [9]; at 100.0 µM 96% | [10]; at 50.0 µM 87.5% | [11]; at 33.0 µM 97% | [11]; [18] 98% | [11]; at 50.0 µM 87.8% | [11]; at 100.0 µM 98% | [12]; at 33.0 µM 98% | [12]; at 100.0 µM 98% | [13]; at 33.0 µM 99% | [13]; at 100.0 µM 99% | [14]; at 100.0 µM 99% | [15]; [18] 98% | [15]; at 50.0 µM 89% | [16]; at 33.0 µM 77% | [16]; at 100.0 µM 98%
inactive: [1]; at 1.2 µM 11% | [1]; at 3.7 µM 8% | [1]; at 11.0 µM 3% | [2]; at 1.2 µM 13% | [2]; at 3.7 µM 6% | [2]; at 11.0 µM 7% | [2]; at 33.0 µM 25% | [3]; at 1.2 µM 13% | [3]; at 3.7 µM 14% | [3]; at 11.0 µM 8% | [3]; at 33.0 µM 51% | [4]; at 1.2 µM 2% | [4]; at 3.7 µM 3% | [4]; at 11.0 µM 15% | [5]; at 1.2 µM 22% | [5]; at 3.7 µM 16% | [5]; [17] -3% | [5]; at 11.0 µM 15% | [6]; at 1.2 µM 15% | [6]; at 3.7 µM 21% | [6]; [17] -9% | [6]; at 11.0 µM 20% | [7]; at 1.2 µM 4% | [7]; at 3.7 µM 4% | [7]; at 11.0 µM 12% | [7]; at 33.0 µM 15% | [8]; [17] -6% | [8]; [18] 7% | [9]; at 1.2 µM 8% | [9]; at 3.7 µM 1% | [9]; at 11.0 µM 30% | [10]; [17] 8% | [10]; [18] 35% | [11]; at 1.2 µM -6% | [11]; at 3.7 µM -5% | [11]; [17] -19% | [11]; at 11.0 µM -2% | [12]; at 1.2 µM -15% | [12]; at 3.7 µM 4% | [12]; at 11.0 µM 6% | [13]; at 1.2 µM 2% | [13]; at 3.7 µM 3% | [13]; at 11.0 µM 15% | [14]; at 1.2 µM 27% | [14]; at 3.7 µM 39% | [14]; at 11.0 µM 40% | [14]; at 33.0 µM 49% | [15]; [17] -7% | [16]; at 1.2 µM 18% | [16]; at 3.7 µM 23% | [16]; at 11.0 µM 26%

O=[N+]([O-])c1cccc2nc3ccccc3c(NCCCn3ccnc3[N+](=O)[O-])c12
active: [1]; at 11.0 µM 86% | [1]; at 33.0 µM 94% | [1]; at 100.0 µM 97% | [2]; at 100.0 µM 86% | [3]; at 33.0 µM 83% | [3]; at 100.0 µM 90% | [4]; at 100.0 µM 82% | [5]; at 11.0 µM 86% | [5]; at 33.0 µM 94% | [5]; [18] 94% | [5]; at 50.0 µM 80% | [5]; at 100.0 µM 96% | [6]; at 11.0 µM 88% | [6]; at 33.0 µM 96% | [6]; [18] 98% | [6]; at 50.0 µM 87.5% | [6]; at 100.0 µM 97% | [7]; at 3.7 µM 73% | [7]; at 11.0 µM 95% | [7]; at 33.0 µM 97% | [7]; at 100.0 µM 98% | [8]; [18] 94% | [8]; at 50.0 µM 85% | [9]; at 33.0 µM 82% | [9]; at 100.0 µM 92% | [10]; [18] 97% | [10]; at 50.0 µM 87.4% | [11]; [18] 78% | [11]; at 100.0 µM 88% | [12]; at 33.0 µM 74% | [12]; at 100.0 µM 88% | [13]; at 33.0 µM 75% | [13]; at 100.0 µM 92% | [14]; at 3.7 µM 74% | [14]; at 11.0 µM 85% | [14]; at 33.0 µM 90% | [14]; at 100.0 µM 93% | [15]; [18] 98% | [15]; at 50.0 µM 79.2% | [16]; at 1.2 µM 90% | [16]; at 3.7 µM 94% | [16]; at 11.0 µM 95% | [16]; at 33.0 µM 96% | [16]; at 100.0 µM 96%
inactive: [1]; at 1.2 µM 53% | [1]; at 3.7 µM 65% | [2]; at 1.2 µM -6% | [2]; at 3.7 µM 24% | [2]; at 11.0 µM 37% | [2]; at 33.0 µM 64% | [3]; at 1.2 µM 24% | [3]; at 3.7 µM 37% | [3]; at 11.0 µM 58% | [4]; at 1.2 µM 17% | [4]; at 3.7 µM 28% | [4]; at 11.0 µM 38% | [4]; at 33.0 µM 55% | [5]; at 1.2 µM 23% | [5]; at 3.7 µM 63% | [5]; [17] 24% | [6]; at 1.2 µM 29% | [6]; at 3.7 µM 55% | [6]; [17] 16% | [7]; at 1.2 µM 17% | [8]; [17] 54% | [9]; at 1.2 µM 5% | [9]; at 3.7 µM 27% | [9]; at 11.0 µM 46% | [10]; [17] 52% | [11]; at 1.2 µM -15% | [11]; at 3.7 µM -12% | [11]; [17] 11% | [11]; at 11.0 µM 11% | [11]; at 33.0 µM 51% | [11]; at 50.0 µM 58.4% | [12]; at 1.2 µM -16% | [12]; at 3.7 µM -9% | [12]; at 11.0 µM 19% | [13]; at 1.2 µM 17% | [13]; at 3.7 µM 33% | [13]; at 11.0 µM 47% | [14]; at 1.2 µM 61% | [15]; [17] 26%
